# Assay results from article PMC7862700, “An all-to-all approach to the identification of sequence-specific readers for epigenetic DNA modifications on cytosine”.
# What was measured:
# Assay in all cases: DAPPL (digital affinity profiling via proximity ligation, sequencing); 10 mM Tris-HCl pH 7.5, 50 mM NaCl, 1 mM DTT, 4% glycerol, room temperature, 30 min; GST-TFs on glutathione beads, 16-mer random dsDNA library, 0.1% formaldehyde crosslink after washing; high values mean tight binding
# FLI1 = molecular target: T1, FLI1 (Homo sapiens, UniProt Q01543 1-452); conditions: protein: recombinant; tags: N-terminal GST; dsDNA, one strand shown
# T1 sequence: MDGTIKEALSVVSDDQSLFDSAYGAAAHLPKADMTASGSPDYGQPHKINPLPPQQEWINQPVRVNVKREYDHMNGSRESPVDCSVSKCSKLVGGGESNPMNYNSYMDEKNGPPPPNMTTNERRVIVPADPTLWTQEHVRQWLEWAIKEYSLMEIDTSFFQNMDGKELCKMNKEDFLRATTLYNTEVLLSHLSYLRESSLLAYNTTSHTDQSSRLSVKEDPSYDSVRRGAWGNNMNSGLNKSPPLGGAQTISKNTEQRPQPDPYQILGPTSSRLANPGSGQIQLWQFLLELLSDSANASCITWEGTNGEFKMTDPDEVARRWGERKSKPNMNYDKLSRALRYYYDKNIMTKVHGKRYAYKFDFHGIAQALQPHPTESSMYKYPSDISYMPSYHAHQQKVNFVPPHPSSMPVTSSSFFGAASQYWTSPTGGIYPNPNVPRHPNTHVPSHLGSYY
# In short: (§1)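 Sequencing on an Illumina NextSeq500 followed washing, crosslinking with 0.1% formaldehyde, proximity ligation (BsaI/T4 ligase, 1 h, 37 °C) and PCR amplification of pools that had been incubated for 30 min at room temperature with 200 nmole of a random double-stranded 16-mer DNA library in Tris/NaCl/DTT/glycerol buffer. Each pool held DNA-barcoded human transcription factors, expressed in yeast as GST fusions and captured on glutathione beads, plus a tag-only sample. Binding signal is a hexamer's read frequency for a factor divided by its frequency in the tag-only sample.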
# ELK1 = molecular target: T2, ELK1 (Homo sapiens, UniProt P19419 1-428); conditions: protein: recombinant; tags: N-terminal GST; dsDNA, one strand shown
# T2 sequence: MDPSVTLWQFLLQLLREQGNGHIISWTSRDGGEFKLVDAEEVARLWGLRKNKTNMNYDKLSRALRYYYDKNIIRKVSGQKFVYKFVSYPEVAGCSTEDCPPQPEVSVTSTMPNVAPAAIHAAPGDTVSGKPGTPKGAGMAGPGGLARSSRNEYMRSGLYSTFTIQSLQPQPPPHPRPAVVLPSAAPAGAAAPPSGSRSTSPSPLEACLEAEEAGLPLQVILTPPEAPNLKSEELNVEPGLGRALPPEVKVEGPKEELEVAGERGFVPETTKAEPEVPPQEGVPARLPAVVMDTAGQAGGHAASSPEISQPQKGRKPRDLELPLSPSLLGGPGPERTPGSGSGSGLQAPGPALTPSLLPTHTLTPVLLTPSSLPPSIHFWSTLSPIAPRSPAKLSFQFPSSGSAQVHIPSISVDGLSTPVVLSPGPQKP
# In short: as §1
# GABPA = molecular target: T3, GABPA (Homo sapiens, UniProt Q06546 1-454); conditions: protein: recombinant; tags: N-terminal GST; dsDNA, one strand shown
# T3 sequence: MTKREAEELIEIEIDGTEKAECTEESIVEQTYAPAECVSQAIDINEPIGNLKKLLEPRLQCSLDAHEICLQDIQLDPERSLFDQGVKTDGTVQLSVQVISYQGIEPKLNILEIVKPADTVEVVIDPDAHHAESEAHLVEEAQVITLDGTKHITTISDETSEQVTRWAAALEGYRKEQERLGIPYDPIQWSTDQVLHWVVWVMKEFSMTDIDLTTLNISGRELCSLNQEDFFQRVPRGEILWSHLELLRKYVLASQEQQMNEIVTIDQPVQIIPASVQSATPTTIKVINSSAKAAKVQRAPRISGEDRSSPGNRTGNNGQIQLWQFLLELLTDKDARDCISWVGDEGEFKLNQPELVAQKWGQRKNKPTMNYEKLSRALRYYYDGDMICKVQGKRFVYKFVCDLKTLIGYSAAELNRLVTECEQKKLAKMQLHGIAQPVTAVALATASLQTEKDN
# In short: as §1
# ERG = molecular target: T4, ERG (Homo sapiens, UniProt P11308 1-479); conditions: protein: recombinant; tags: N-terminal GST; dsDNA, one strand shown
# T4 sequence: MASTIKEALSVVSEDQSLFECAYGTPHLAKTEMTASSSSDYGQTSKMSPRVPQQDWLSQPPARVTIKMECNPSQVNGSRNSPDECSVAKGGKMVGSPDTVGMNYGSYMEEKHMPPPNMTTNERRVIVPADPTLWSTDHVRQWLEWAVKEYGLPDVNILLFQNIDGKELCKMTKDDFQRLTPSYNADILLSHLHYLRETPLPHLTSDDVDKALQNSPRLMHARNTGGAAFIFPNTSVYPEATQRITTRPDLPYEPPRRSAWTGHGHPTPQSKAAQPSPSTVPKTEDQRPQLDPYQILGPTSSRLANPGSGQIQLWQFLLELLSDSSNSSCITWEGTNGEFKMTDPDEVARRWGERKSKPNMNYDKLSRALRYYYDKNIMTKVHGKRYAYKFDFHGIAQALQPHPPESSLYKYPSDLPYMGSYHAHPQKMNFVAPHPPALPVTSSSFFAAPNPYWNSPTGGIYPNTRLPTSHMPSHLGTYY
# In short: as §1
# ELF1 = ELF1 (Homo sapiens, UniProt P32519 1-619); conditions: protein: recombinant; tags: N-terminal GST; dsDNA, one strand shown
# In short: as §1
# EHF = molecular target: T5, EHF (Homo sapiens, UniProt Q9NZC4 1-300); conditions: protein: recombinant; tags: N-terminal GST; dsDNA, one strand shown
# T5 sequence: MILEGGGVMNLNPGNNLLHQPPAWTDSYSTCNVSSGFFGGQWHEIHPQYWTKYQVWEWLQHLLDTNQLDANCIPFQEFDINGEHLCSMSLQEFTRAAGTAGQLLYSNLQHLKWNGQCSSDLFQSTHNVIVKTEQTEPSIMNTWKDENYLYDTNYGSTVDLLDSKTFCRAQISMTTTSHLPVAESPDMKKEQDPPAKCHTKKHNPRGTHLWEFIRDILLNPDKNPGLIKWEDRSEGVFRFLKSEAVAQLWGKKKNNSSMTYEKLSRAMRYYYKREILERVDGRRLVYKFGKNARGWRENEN
# In short: as §1
# SPI1 = SPI1 (Homo sapiens, UniProt P17947 1-270); conditions: protein: recombinant; tags: N-terminal GST; dsDNA, one strand shown
# In short: as §1
# SPIB = SPIB (Homo sapiens, UniProt Q01892 1-262); conditions: protein: recombinant; tags: N-terminal GST; dsDNA, one strand shown
# In short: as §1
# ELK3 = molecular target: T6, ELK3 (Homo sapiens, UniProt P41970 1-407); conditions: protein: recombinant; tags: N-terminal GST; dsDNA, one strand shown
# T6 sequence: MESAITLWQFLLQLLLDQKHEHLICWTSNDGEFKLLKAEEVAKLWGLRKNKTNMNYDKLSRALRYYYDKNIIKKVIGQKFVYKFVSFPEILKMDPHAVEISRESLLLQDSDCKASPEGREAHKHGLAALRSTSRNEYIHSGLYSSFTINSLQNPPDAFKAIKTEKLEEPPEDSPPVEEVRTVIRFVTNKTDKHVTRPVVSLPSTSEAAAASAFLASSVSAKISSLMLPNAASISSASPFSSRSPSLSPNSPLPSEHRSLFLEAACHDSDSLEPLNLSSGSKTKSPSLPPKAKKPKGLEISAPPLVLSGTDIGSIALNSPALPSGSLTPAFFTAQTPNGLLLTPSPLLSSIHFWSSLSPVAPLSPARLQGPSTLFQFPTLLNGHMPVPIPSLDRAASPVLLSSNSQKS
# In short: as §1
# FEV = molecular target: T7, FEV (Homo sapiens, UniProt Q99581 1-238); conditions: protein: recombinant; tags: N-terminal GST; dsDNA, one strand shown
# T7 sequence: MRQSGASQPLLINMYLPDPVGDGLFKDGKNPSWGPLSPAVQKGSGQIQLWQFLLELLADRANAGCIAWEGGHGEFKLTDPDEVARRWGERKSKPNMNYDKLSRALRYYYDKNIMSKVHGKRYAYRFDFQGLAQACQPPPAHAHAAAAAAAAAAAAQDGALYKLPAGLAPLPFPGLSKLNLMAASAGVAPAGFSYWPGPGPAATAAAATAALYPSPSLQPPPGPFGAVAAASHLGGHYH
# In short: as §1
# ETV5 = ETV5 (Homo sapiens, UniProt P41161 1-510); conditions: protein: recombinant; tags: N-terminal GST; dsDNA, one strand shown
# In short: as §1
# HSF1 = HSF1 (Homo sapiens, UniProt Q00613 1-529); conditions: protein: recombinant; tags: N-terminal GST; chain copies: 3; dsDNA, one strand shown
# In short: as §1
# SPIC = molecular target: T8, SPIC (Homo sapiens, UniProt Q8N5J4 1-248); conditions: protein: recombinant; tags: N-terminal GST; dsDNA, one strand shown
# T8 sequence: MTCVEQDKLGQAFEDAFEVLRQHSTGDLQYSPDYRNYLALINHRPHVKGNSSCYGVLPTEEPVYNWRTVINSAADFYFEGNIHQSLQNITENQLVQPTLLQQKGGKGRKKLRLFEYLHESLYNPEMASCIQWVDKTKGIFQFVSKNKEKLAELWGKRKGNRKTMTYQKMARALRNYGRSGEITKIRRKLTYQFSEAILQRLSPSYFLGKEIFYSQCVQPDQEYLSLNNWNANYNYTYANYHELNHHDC
# In short: as §1
# ELF4 = ELF4 (Homo sapiens, UniProt Q99607 1-663); conditions: protein: recombinant; tags: N-terminal GST; dsDNA, one strand shown
# In short: as §1
# ELK4 = molecular target: T9, ELK4 (Homo sapiens, UniProt P28324-2 1-405); conditions: protein: recombinant; tags: N-terminal GST; dsDNA, one strand shown
# T9 sequence: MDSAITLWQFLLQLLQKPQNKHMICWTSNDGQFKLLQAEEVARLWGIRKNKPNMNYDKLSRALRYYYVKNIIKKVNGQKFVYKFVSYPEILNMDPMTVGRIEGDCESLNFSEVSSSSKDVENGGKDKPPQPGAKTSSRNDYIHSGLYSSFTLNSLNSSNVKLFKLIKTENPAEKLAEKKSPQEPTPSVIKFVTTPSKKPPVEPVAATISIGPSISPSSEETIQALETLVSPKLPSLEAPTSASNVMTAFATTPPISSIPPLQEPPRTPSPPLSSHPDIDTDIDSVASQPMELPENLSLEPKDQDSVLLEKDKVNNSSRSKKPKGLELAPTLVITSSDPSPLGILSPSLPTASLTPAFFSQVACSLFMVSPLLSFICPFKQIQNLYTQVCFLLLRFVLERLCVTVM
# In short: as §1
# ETV2 = molecular target: T10, ETV2 (Homo sapiens, UniProt O00321 1-342); conditions: protein: recombinant; tags: N-terminal GST; dsDNA, one strand shown
# T10 sequence: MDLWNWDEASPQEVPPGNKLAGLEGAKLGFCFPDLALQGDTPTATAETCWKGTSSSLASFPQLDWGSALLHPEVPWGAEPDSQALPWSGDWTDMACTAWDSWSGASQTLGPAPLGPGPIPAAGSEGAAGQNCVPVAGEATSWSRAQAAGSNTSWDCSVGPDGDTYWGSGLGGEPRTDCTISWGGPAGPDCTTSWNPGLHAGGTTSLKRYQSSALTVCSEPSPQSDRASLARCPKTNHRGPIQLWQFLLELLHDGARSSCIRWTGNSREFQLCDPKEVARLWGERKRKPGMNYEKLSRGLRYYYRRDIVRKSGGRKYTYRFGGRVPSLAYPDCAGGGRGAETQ
# In short: as §1
# ELF3 = molecular target: T11, ELF3 (Homo sapiens, UniProt P78545 1-371); conditions: protein: recombinant; tags: N-terminal GST; dsDNA, one strand shown
# T11 sequence: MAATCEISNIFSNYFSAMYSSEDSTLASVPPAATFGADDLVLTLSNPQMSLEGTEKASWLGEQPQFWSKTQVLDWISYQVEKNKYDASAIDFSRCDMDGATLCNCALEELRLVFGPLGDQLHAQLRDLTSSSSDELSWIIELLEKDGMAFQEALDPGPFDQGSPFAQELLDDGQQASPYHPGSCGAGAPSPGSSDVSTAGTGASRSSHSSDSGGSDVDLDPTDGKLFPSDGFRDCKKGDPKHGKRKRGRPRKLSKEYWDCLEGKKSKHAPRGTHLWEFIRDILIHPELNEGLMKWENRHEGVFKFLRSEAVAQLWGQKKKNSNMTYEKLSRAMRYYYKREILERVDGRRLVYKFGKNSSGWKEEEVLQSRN
# In short: as §1
# CRX = CRX (Homo sapiens, UniProt O43186 1-299); conditions: protein: recombinant; tags: N-terminal GST; dsDNA, one strand shown
# In short: as §1
# ETV1 = ETV1 (Homo sapiens, UniProt P50549 1-477); conditions: protein: recombinant; tags: N-terminal GST; dsDNA, one strand shown
# In short: as §1
# Chain of SPIB (Q01892 whole entry): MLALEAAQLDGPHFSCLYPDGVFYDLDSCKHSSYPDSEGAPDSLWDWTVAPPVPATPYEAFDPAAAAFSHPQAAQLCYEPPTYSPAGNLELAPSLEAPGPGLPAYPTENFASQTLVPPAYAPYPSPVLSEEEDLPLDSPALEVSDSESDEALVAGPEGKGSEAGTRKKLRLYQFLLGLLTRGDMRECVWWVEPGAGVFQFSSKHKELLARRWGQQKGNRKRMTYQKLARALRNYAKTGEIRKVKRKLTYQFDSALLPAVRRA
# Chain of CRX (O43186 whole entry): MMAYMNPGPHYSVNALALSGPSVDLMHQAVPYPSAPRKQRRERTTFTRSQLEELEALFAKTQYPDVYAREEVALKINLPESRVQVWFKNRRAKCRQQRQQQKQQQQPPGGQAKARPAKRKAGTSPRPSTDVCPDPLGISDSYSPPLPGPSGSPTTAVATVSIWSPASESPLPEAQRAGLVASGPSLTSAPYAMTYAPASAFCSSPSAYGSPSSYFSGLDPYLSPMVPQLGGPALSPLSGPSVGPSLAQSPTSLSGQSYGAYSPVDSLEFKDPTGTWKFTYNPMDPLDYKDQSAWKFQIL
# Chain of ELF1 (P32519 whole entry): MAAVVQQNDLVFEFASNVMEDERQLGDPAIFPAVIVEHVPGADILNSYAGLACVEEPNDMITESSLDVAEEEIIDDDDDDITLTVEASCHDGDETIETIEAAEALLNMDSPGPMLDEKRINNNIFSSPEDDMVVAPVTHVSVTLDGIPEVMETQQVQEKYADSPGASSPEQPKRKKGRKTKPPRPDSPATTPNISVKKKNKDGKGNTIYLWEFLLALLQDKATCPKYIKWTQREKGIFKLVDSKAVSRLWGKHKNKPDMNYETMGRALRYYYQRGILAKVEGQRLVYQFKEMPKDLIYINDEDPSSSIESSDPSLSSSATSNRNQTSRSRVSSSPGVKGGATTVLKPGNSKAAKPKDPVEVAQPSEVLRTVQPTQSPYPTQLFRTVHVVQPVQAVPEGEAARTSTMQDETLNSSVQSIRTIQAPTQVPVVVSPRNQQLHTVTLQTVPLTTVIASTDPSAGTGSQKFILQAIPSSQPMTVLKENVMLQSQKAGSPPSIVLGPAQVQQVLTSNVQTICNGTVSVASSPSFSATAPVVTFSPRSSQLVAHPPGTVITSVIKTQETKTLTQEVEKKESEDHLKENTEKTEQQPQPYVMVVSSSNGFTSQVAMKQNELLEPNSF
# Chain of ETV1 (P50549 whole entry): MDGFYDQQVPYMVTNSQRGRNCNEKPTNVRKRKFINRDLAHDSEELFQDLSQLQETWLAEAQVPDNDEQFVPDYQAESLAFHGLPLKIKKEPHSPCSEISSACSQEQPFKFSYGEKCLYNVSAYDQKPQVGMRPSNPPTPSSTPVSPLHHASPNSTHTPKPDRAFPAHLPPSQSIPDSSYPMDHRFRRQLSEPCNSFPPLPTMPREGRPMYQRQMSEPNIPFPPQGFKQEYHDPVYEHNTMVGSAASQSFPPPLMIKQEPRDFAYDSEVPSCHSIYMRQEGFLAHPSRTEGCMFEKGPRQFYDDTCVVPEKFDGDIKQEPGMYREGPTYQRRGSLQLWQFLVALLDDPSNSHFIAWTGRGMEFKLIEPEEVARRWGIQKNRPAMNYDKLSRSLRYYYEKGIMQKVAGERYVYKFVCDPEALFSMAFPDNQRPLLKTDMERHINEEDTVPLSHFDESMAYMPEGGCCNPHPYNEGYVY
# Chain of ELF4 (Q99607 whole entry): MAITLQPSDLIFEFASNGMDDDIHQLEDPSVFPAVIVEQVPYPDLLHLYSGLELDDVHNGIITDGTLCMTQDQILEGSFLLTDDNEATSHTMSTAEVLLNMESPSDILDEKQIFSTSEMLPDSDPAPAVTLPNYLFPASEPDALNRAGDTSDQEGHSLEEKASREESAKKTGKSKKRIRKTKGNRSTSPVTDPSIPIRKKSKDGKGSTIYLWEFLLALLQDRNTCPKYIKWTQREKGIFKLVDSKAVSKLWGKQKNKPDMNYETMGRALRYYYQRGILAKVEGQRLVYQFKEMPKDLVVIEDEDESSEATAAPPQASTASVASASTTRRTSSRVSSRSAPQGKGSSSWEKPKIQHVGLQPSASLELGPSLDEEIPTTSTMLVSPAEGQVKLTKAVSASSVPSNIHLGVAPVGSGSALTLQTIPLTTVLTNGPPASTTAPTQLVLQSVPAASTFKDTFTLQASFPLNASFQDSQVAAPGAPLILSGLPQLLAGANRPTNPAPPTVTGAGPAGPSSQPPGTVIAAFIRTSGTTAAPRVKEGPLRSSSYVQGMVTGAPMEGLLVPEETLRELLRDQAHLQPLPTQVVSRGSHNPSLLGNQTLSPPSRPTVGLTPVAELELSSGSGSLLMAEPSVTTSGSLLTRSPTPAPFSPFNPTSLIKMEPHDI
# Chain of ETV5 (P41161 whole entry): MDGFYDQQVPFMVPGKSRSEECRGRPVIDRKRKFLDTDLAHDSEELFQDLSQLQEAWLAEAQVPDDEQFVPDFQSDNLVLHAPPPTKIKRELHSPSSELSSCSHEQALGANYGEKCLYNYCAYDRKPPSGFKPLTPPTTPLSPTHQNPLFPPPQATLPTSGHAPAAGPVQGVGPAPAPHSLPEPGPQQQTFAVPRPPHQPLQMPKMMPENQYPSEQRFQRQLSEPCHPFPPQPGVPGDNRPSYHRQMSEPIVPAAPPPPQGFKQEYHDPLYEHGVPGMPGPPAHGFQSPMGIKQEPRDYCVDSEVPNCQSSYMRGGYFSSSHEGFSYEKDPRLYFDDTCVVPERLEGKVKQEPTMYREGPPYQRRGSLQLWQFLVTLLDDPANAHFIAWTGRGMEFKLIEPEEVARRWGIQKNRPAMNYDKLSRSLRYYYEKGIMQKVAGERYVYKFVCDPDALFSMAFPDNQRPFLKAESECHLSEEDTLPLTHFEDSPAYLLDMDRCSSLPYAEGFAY
# Chain of HSF1 (Q00613 whole entry): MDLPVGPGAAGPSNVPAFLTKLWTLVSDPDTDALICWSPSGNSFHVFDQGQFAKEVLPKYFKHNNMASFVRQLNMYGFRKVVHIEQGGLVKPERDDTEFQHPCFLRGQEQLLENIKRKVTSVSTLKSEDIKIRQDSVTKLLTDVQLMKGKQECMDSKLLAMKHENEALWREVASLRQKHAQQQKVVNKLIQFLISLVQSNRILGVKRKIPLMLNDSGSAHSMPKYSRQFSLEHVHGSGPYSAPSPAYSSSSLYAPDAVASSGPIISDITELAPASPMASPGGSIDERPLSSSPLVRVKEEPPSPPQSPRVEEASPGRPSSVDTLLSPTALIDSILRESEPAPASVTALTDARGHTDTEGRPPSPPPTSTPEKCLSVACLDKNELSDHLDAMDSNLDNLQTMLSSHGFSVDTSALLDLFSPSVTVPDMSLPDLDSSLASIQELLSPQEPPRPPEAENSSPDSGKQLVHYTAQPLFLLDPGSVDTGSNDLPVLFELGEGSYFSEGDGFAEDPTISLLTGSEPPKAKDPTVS
sequence,measurement,setting,value
TGCCTC,binding signal,FLI1,"1.39 fold enrichment (6-mer frequency, TF over GST control)"
same,binding signal,ELK1,"1.31 fold enrichment (6-mer frequency, TF over GST control)"
same,binding signal,GABPA,"1.36 fold enrichment (6-mer frequency, TF over GST control)"
same,binding signal,ERG,"1.35 fold enrichment (6-mer frequency, TF over GST control)"
same,binding signal,ELF1,"1.31 fold enrichment (6-mer frequency, TF over GST control)"
same,binding signal,EHF,"1.26 fold enrichment (6-mer frequency, TF over GST control)"
same,binding signal,SPI1,"1.39 fold enrichment (6-mer frequency, TF over GST control)"
same,binding signal,SPIB,"1.4 fold enrichment (6-mer frequency, TF over GST control)"
same,binding signal,ELK3,"1.27 fold enrichment (6-mer frequency, TF over GST control)"
same,binding signal,FEV,"1.32 fold enrichment (6-mer frequency, TF over GST control)"
same,binding signal,ETV5,"1.37 fold enrichment (6-mer frequency, TF over GST control)"
same,binding signal,HSF1,"1.14 fold enrichment (6-mer frequency, TF over GST control)"
same,binding signal,SPIC,"1.4 fold enrichment (6-mer frequency, TF over GST control)"
same,binding signal,ELF4,"1.34 fold enrichment (6-mer frequency, TF over GST control)"
same,binding signal,ELK4,"1.28 fold enrichment (6-mer frequency, TF over GST control)"
same,binding signal,ETV2,"1.3 fold enrichment (6-mer frequency, TF over GST control)"
same,binding signal,ELF3,"1.52 fold enrichment (6-mer frequency, TF over GST control)"
same,binding signal,CRX,"1.06 fold enrichment (6-mer frequency, TF over GST control)"
same,binding signal,ETV1,"1.24 fold enrichment (6-mer frequency, TF over GST control)"
